Experimental data from PubChem BioAssay AID743279 (National Center for Advancing Translational Sciences (NCATS), 2014).
About 17,000 (4.7%) of roughly 360,000 compounds were called active. Another 5% or so got no clear call; they are omitted. No stated cut-off is given here; in the data, active means activity change below about -50%; inconclusive means mostly about -30% to -49%; inactive means weaker than that. The full list was thinned out, with actives kept by preference.

Assay: qHTS for Inhibitors of Inflammasome Signaling: IL-1-beta AlphaLISA Primary Screen
Settings: THP-1 LPS/ATP IL-1B secretion, 16 h; at 57.5 µM, hits give low values
How it was run: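 Secreted IL-1B measured by AlphaLISA bead assay after 16 h compound exposure of THP-1 cells; compounds (final up to 57.5 uM) added 1 h before LPS (250 ng/mL) and ATP (1.25 mM) stimulation; lower signal means less secretion.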
On the % scale 0 is the no-effect control and ±100 the full control effect.

Activity change, active:
CC1CCc2[nH]c3ccc(C(=O)N(C)CC(=O)Nc4cccc(F)c4)cc3c2C1 (stereo not given) -74.7%
Cc1cccc(CN2CCC(CNC(=O)Nc3ccc(F)c(Cl)c3)CC2)c1 -107%
COc1ccc(-c2csc(NC3OC(=O)c4ccccc43)n2)cc1 (stereo not given) -77.8%
[O-][n+]1onc2c1CCc1[nH]c(-c3ccccc3)nc1-2 -66.3%
O=C(CN1C(=O)S/C(=C\c2ccccc2Cl)C1=O)NC1C=CS(=O)(=O)C1 (stereo not given) -99.6%
Cn1c(=O)c2c(nc(SCC(=O)Nc3ccccc3N3CCCCC3)n2C)n(C)c1=O -57.3%
COc1ccccc1CSc1nc2ccccc2[nH]1 -54.1%
C=C1C(=O)[C@]23C[C@H]1CCC2[C@@]1(C)C(C[C@@H]3O)[C@](C)(C(=O)O)CC[C@@H]1O (stereo not given in full) -91.2%
Cc1cc(C(=O)OCC(=O)N2c3ccccc3NC(=O)C2(C)C)c(C)n1-c1ccccc1 -78.6%
COCCNC(=O)/C(C#N)=C/c1nc(N(C)C)n(-c2ccc(F)cc2)c1Cl -69.9%
CCOC(=O)C1Cn2c(nc3c(c2=O)C(C)(CC)Cc2ccccc2-3)S1 (stereo not given) -60.4%
COc1ccc(-c2csc(Nc3ccccn3)n2)cc1 -86.3%
COc1cccc2sc(N(CCCN(C)C)C(=O)C(c3ccccc3)c3ccccc3)nc12 -104%
O=C(CCl)Nc1cccc(CP(=O)(c2ccccc2)c2ccccc2)c1 -99.8%
COc1ccc(NC(=O)CN2C(=O)CSc3ccc(S(=O)(=O)N4CCC(C)CC4)cc32)cc1 -67.1%
Cc1ccc(SC(=O)COc2ccc(C)c(C)c2)cc1 -70%
Cc1[nH]c(=O)c(C(=O)/C=C/c2ccccc2)c2c1CCCC2 -98.3%
CCc1nc2ccc(C(=O)NCc3ccc(OC)cc3)cn2c1N(CC)Cc1cccc(Br)c1 -70.8%

Activity change, inactive:
CC(=O)NC(C)c1nc2ccccc2n1Cc1ccccc1F (stereo not given) 21.9%
CCOc1ccc(CCN2C(=O)C(=O)N([C@@H](Cc3ccc(O)cc3)CN3CCC[C@H]3CN3C(=O)C(=O)NC[C@@H]3CC(C)C)C[C@@H]2Cc2ccccc2)cc1 13.9%
Cc1onc(C(=O)Nc2ccc3c(c2)OCO3)c1[N+](=O)[O-] -7.05%
Cc1cccc(C)c1NC(=O)C(c1ccc(C(F)(F)F)cc1)n1c(=O)c(-c2ccco2)nc2ccccc21 (stereo not given) -1.25%
CC1(C(=O)Nc2cccc3c2CCCC3)CCN1C(=O)CCc1ccc(Cl)cc1Cl (stereo not given) -9.96%
CC(=O)N(Cc1cc(=O)[nH]c2ccccc12)c1ccc(C)cc1C 1.3%
FC(F)(F)c1cccc(N/N=C/c2ccccc2)c1 -1.73%
CCC(=O)N1CCc2cc(Br)c(S(=O)(=O)NCCN3CCCCC3CC)cc21 (stereo not given) -5.22%
COc1ccc(CN2C(=O)C(CC(=O)NC3CCCCC3)CC(C(=O)N3CCOCC3)=C2C)cc1 (stereo not given) -7.47%
CCN(CC)C(=O)[C@H]1CC(CC(=O)NCc2ccco2)C(=O)N2CCc3c([nH]c4ccccc34)[C@]12C (stereo not given in full) 7.15%
COc1ccc(C)cc1N(C(=O)Cn1nnc(-c2ccc(C)o2)n1)C(C(=O)NC1CCCC1)c1ccncc1 (stereo not given) 7.77%
C[C@H]1CN([C@@H](C)CO)C(=O)CCCn2cc(nn2)CO[C@@H]1CN(C)S(=O)(=O)c1cccs1 7.03%
O=C(Cc1ccc(S(=O)(=O)N2CCOCC2)s1)NCCC(c1ccccc1)c1ccccc1 17%
CCOC(=O)[C@]12CCCC=C1N(Cc1ccc3c(c1)OCO3)C(=O)[C@H](CC(=O)NCc1cccs1)C2 0%
COc1ccccc1C(=O)COC(=O)CNS(=O)(=O)c1ccc(NC(C)=O)cc1 9.71%
Cc1ccccc1NC(=O)Cc1nc(COC(=O)CNC(=O)c2ccc(Cl)cc2Cl)cs1 11%
NS(=O)(=O)c1ccc(CCNC(=O)CNC(=O)Cc2ccccc2)cc1 12.6%
CC(C)c1ccc(NC(=S)NNc2ccc(Cl)c(C(=O)O)c2)cc1 20.7%
COc1cccc(/C=N\Nc2nncc(-c3ccccc3)n2)c1 -16.6%
O=Nc1c(O)cc(O)c2ccccc12 -2.52%
COc1cc2c(cc1CNC[C@H]1O[C@@H](n3cnc(C(N)=O)n3)[C@H](O)[C@@H]1O)OCO2 3.97%
OCC1(Cc2ccccc2C(F)(F)F)CCN(Cc2ccncc2)CC1 21.9%
COc1ccc(C(CNC(=O)c2cccc(S(=O)(=O)Nc3ccc(Br)cc3)c2)N(C)C)cc1 (stereo not given) -12.1%
O=C(c1cc(C2CCCCN2S(=O)(=O)c2ccccc2)on1)N1CCOCC1 (stereo not given) 0%
COc1ccc(C(=O)COC(=O)COc2ccc(C)c(C)c2)cc1 6.77%
CSc1cccc(NC(=S)N(Cc2ccccc2)Cc2ccccn2)c1 -6.44%
CC(=O)Nc1ccccc1OC(=O)N1CCOCC1 4.54%
CN1OC[C@@H]2CN[C@H](c3ccc(-c4ccccc4)cc3)C[C@@H]21 -4.9%
CC(=O)Nc1ccc(CN2CCC(Oc3ccc(C(=O)N4CCCC4)cc3)CC2)cc1 20.8%
Cc1sc2nc(-c3ccccc3F)oc(=O)c2c1C 43.9%
COc1cccc2c1OCC(CN1CCN(C3CCCCC3)C(CCO)C1)=C2 (stereo not given) 18.2%
C/C=C/C(=O)OCc1csc(CC(=O)Nc2ccccc2C)n1 13.6%
O=C1CCCC2=C1C(c1ccccc1)n1c(s/c(=C/c3cccc(F)c3)c1=O)=N2 (stereo not given) 2.6%
CCCC(C(=O)OCCN(CC)CC)(c1ccccc1)c1ccccc1 -14.1%
O=C(O)C(=Cc1ccccc1[N+](=O)[O-])c1ccccc1 12.6%
COC(=O)CSc1nnc(NC(=O)CCc2ccccc2)s1 12.3%
COc1ccccc1C(=O)Nn1c(-c2cccs2)nc2ccccc2c1=O -3.33%
COC(=O)c1ccc2nc(-c3ccc(F)cc3)c(Cc3ccc(C)cc3)n2c1 14.8%
CC1(C(=O)NS(=O)(=O)c2ccc(C#N)cc2)CCN1C(=O)c1ccc(C2CCCCC2)cc1 (stereo not given) 12.1%
O=C1CCC/C(=N\NC(=O)NC2CCCCC2)C1 -10.6%
CCOC(=O)CC(=O)CSc1nc(-c2ccccc2)cc(-c2ccc(Cl)cc2)c1C#N 6.24%
COC(=O)Cc1ccc(NC(=S)NCc2ccccc2)cc1 0.636%
COc1ccc(Cl)cc1-n1c(C)cc(C(=O)OCC(=O)N2CC(=O)Nc3ccccc32)c1C -23.3%
CCN(CC)c1ccc(NC(=O)CN2CCN(c3ccccn3)CC2)cc1 2.92%
CCCS(=O)(=O)Nc1ccc(-c2cn3c(n2)SCC3)cc1 -1.84%
CC1(C)CC(=O)C2=C(C1)N=C1SCCC(=O)N1C2c1ccc(C(F)(F)F)cc1 (stereo not given) 0.519%
CCCC(O)(c1ccc(OC)cc1)C(CN(C)C)c1ccccc1 (stereo not given) -9.06%
COc1cc(C=C(OC(C)=O)c2ccc3c(c2)OCO3)cc(OC)c1OC 24.5%
O=C1c2cccnc2C(=O)N1Cc1cccs1 21.3%
Cc1ccc(C)c(OCCC(=O)OCC(=O)N2CCN(c3ccccc3)CC2)c1 -2.33%
N#CC1=C(N)OC2=C(C(=O)CCC2)C1C1CC=CCC1 (stereo not given) 0.456%
COc1ccc(NS(=O)(=O)c2cc(C(=O)Nc3ccccc3C(=O)O)ccc2C)cc1 11.7%
COc1ccc(OC)c(S(=O)(=O)n2c([N+](=O)[O-])cnc2C)c1 0.96%
CCN(CC)CCNC(=O)c1ccc(NS(=O)(=O)c2ccc3c(c2)OCCO3)cc1 -6.92%
COc1ccc(N2c3ccccc3CN(Cc3ccccc3)[C@@H](C)[C@H]2Cc2ccc(-c3ccccc3)cc2)cc1 43%
COc1cc(-c2nnc(NC(=O)CS(=O)(=O)c3ccc(Cl)cc3)o2)cc(OC)c1OC -11%
COc1ccc([C@H]2N[C@]3(CCCN(CC4CCCCC4)C3=O)[C@H]3C(=O)N(C)C(=O)[C@@H]23)cc1 -15%
CCC(C)NC(=O)c1ccc(N2CCC3(CC2)OCCO3)c([N+](=O)[O-])c1 (stereo not given) 0.859%
Cc1ccc(S(=O)(=O)NCCC(=O)NC2CCN(Cc3ccccc3)CC2)cc1 -11.3%
COc1ccc(-c2csc(C(O)c3cccc(Cl)c3)n2)cn1 (stereo not given) -7.83%
COc1ccccc1-n1c(-c2cc(-c3ccco3)[nH]n2)n[nH]c1=S 5.01%
COc1ccc(CNC(=O)CCN2C(=O)c3ccccc3C2=O)cc1 -9.34%
CC(OC(=O)c1ccc2ccccc2n1)C(=O)c1ccccc1 (stereo not given) 14.9%
O=C(COC(=O)Cn1cnc2ccccc2c1=O)NCc1ccccc1Cl 12.2%
C#CCOCCOCCOCCNc1nc(N2CCN(C(=O)Cn3cc(CCO)nn3)CC2)nc(N2CCN(C(=O)Cn3cc(CCCN=C(N)N)nn3)CC2)n1 12.6%
CC(=O)Nc1cccc(-c2ccnc3c2CC(C)(C(=O)NCc2ccccc2)O3)c1 (stereo not given) 92.1%
CCCC(=O)n1nc(NCc2ccc(OC)cc2)nc1NCc1ccc(OC)cc1 15.3%
O=C(c1ccc(C(F)(F)F)cc1)N1CCC(=O)N([C@H](COCc2ccccc2)Cc2ccccc2)CC1 -29.6%
COC(=O)C1=CN(c2c(C)cc(C)cc2C)C(N)=C(C#N)C1c1cccc(F)c1 (stereo not given) -11.3%
CC12CCC(=O)N1C(C(=O)Nc1ccc(F)c(F)c1F)CS2 (stereo not given) 6.07%
Cc1cccc(C)c1NC(=O)CNC(=O)c1ccc(N2CCOCC2)c([N+](=O)[O-])c1 -0.22%
CC(Nc1nc(N2CCOCC2)nc2ccccc12)c1ccccc1 (stereo not given) 0%
